Screen size: about 310,000 compounds; about 14,000 (4.5%) showed an effect of 50% or more. Effects have a minus sign here. For the sample, strong results were picked, then their nearest neighbours and some compounds at random.
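Also: peak tail current of the secondary pulse compared with the same well before compound.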

For this assay, the target named is human ether-à-go-go-related gene (hERG) potassium channel (human, UniProt Q12809). The assay can be described thus: primary screen, population patch clamp on CHO cells stably expressing hERG; higher = less effect of the substance.
Sequence of human ether-à-go-go-related gene (hERG) potassium channel (Q12809 whole entry, looked up): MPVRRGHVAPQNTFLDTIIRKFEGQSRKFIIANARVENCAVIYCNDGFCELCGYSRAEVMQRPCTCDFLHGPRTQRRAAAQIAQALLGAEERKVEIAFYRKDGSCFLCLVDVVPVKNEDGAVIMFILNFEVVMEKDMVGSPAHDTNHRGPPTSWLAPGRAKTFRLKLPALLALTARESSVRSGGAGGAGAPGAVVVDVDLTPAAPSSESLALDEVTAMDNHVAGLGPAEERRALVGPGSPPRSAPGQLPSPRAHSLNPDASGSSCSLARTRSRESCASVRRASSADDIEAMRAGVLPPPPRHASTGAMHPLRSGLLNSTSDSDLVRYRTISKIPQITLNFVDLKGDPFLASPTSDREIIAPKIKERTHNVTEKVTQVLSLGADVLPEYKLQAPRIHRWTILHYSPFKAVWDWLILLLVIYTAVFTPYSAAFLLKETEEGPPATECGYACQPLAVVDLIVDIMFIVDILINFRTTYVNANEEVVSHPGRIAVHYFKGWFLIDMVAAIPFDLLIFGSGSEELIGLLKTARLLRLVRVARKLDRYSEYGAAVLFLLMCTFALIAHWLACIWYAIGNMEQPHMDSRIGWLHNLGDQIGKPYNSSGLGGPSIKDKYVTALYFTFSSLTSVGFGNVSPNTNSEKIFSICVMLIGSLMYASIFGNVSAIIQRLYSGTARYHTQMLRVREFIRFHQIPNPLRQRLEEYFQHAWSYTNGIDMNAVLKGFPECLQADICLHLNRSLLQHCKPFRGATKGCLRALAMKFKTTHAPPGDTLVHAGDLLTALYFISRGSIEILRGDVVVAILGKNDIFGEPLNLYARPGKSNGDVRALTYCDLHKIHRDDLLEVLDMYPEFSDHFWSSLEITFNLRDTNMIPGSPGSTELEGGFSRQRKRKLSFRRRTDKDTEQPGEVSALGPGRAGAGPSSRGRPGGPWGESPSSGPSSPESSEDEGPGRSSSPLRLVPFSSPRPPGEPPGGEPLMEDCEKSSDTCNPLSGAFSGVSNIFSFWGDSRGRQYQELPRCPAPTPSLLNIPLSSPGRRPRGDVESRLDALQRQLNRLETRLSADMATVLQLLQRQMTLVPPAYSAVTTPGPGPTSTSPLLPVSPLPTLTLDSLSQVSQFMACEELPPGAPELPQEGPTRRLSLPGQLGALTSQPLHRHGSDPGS
Turning to `CCc1ncc(CN2CCCC(C(=O)Nc3cccc(-c4cccc(C)c4)c3)C2)cn1` (stereo not drawn), the “hERG current change (%, negative = inhibition) at 10uM” value is recorded as -48.8%.
On to `COCCN(Cc1ccccc1)C(=O)c1cccc(S(=O)(=O)N2CCN(c3ccc(F)cc3)CC2)c1`, for which the “hERG current change (%, negative = inhibition) at 10uM” value is reported as -64.6%.
The figure for `Cc1cc(NC(=O)C2CC=CCC2C(=O)O)no1` (stereo not drawn) is -1.9%; for `N#CCCNC(=O)Cn1c(COc2ccc(Cl)cc2)nc2ccccc21` it is -24.5%; for `CCC(C)(C)n1nnnc1C(c1cccs1)N1CCCCC1` (stereo not drawn) it is -19.4%.
Take `COc1ccc(CC2(CO)CCN(S(=O)(=O)c3c(C)nn(C)c3Cl)CC2)cc1`: the “hERG current change (%, negative = inhibition) at 10uM” value is on record as 14.7%.
For `CN(C)S(=O)(=O)c1ccc(N2CCCC2)c(C(=O)NCc2cccc(C(F)(F)F)c2)c1`, the “hERG current change (%, negative = inhibition) at 10uM” value is on record as 4.61%.
For `O=C(Cn1[nH]c(=O)c2ccccc2c1=O)Nc1cccc(S(=O)(=O)N2CCCCCC2)c1` the value was -13.2%; for `CN(c1ccccc1)S(=O)(=O)c1cccc(NC(=O)Cn2cnc3ccccc3c2=O)c1`, -48.3%.
Consider `Cc1cccc(C)c1NC(=O)C(c1ccccc1)N1CCN(C(=O)c2ccco2)CC1` (stereo not drawn), for which the “hERG current change (%, negative = inhibition) at 10uM” value is on record as -22.8%.
With `CCn1nc(C)c(CNC(=O)C2CCC(=O)N(CCc3ccc(Cl)cc3)C2)c1C` (stereo not drawn), the “hERG current change (%, negative = inhibition) at 10uM” value is on record as -21.6%.
Regarding `O=C(COC(=O)c1cc(Cl)ccc1O)NCCNC(=O)COC(=O)c1cc(Cl)ccc1O`, the “hERG current change (%, negative = inhibition) at 10uM” value is 21.4%.
For `CCc1cc(C(=O)N2CCN(C(=O)c3ccco3)CC2)sc1C` the value was 10.6%.
For `Cc1c(C)n(Cc2ccc(F)cc2)c2ccc(C(=O)NCCN3CCOCC3)cc12` the value was -19.2%.
The figure for `Cc1ccc(NC(=O)CN(C)CC(=O)Nc2sc3c(c2C(N)=O)CCC3)cc1` is -55.5%; for `O=C(CSc1nc2c(c(=O)n1-c1ccc(Cl)cc1)SCC2)NCc1ccco1` it is -19.4%; for `O=C(CCc1nc2ccccc2[nH]1)N1CCN(C(=O)c2ccco2)CC1` it is 6.93%.
Turning to `CCOc1ccc(/C=N/OCC(=O)NCc2ccco2)cc1`, the “hERG current change (%, negative = inhibition) at 10uM” value is reported as -12.9%.
In the case of `CCOC(=O)CC1(c2ccccc2)CCOC(C)(C)C1` (stereo not drawn), the “hERG current change (%, negative = inhibition) at 10uM” value was 10.2%.
Turning to `CC(=O)c1ccc(S(=O)(=O)N(C)C(C)CCc2ccco2)cc1` (stereo not drawn), the “hERG current change (%, negative = inhibition) at 10uM” value was determined as -6.81%.
The figure for `COc1ccc(CCC(C)NCC(C)c2ccccc2)cc1` (stereo not drawn) is -48.3%.
On to `Cc1ccccc1CN1CCC(CNC(=O)C2CCCN(c3ncnc4c3nc3n4CCCCC3)C2)CC1` (stereo not drawn), for which the “hERG current change (%, negative = inhibition) at 10uM” value is -7.3%.
The figure for `COc1ccc2nc(C)cc(NCCN3CCOCC3)c2c1` is 15.4%; for `O=C(C1CCN(c2nnc(-n3cccc3)s2)CC1)N1CCOCC1` it is -13.9%.
The figure for `CCOC(=O)C1CCN(Cc2cc(C(C)C)c(O)c(C(C)C)c2)CC1` is -41.3%.
Take `CCN(CC)Cc1c(O)ccc2occ(C(=O)c3ccc(OC)cc3)c12`: the “hERG current change (%, negative = inhibition) at 10uM” value is on record as -74.2%.
For `NC(=S)NC1CC2CC1C1C=CCC21` (stereo not drawn), the “hERG current change (%, negative = inhibition) at 10uM” value was determined as 6.66%.
For `O=C(c1ccccc1F)N1CCN(c2ccc([N+](=O)[O-])c(N3CCOCC3)c2)CC1` the value was 14.2%.
For `COCCCNC(=O)c1ccc(NS(C)(=O)=O)cc1` the value was -2.85%; for `Brc1cccc(OCCCCn2cncn2)c1`, 11.2%; for `Cc1ccc(O)c(N=NC2=C(O)CC(C)(C)CC2=O)c1`, 3.16%.
The figure for `O=[N+]([O-])c1ccc2c(c1N1CCCCC1)=NC1(CCCCC1)[N+]=2[O-]` is -8.78%.
With `CCOc1ccccc1OCC(=O)Nc1cc(S(=O)(=O)N2CCCCC2)ccc1N1CCN(CC)CC1`, the “hERG current change (%, negative = inhibition) at 10uM” value is recorded as -71.5%.
For `COc1ccc(C2C3(C#N)C(N)=NC(OC)(OC)C23C#N)cc1` (stereo not drawn), the “hERG current change (%, negative = inhibition) at 10uM” value is -53.4%.
For `O=C(CN1CCN(C(=O)c2ccccc2)CC1)Nc1ccc(Br)cn1` the value was -74.4%; for `O=C(c1ccco1)N1CCN(CC(O)COc2ccc3oc4ccccc4c3c2)CC1` (stereo not drawn), -66.4%.
For `O=C(O)c1ccc(CS(=O)(=O)c2c(Cl)cccc2Cl)o1` the value was 19%.
For `O=C(O)c1c(-n2cccc2)sc2c1CCCC2` the value was 24.4%; for `CN(Cc1ccccc1)c1ccc(N2C(=O)CCCC2=O)cc1[N+](=O)[O-]`, 6.5%.
For the molecule `COc1ccc(NC(=O)c2cn3c(nc4ccccc43)c(C#N)c2C)cc1`, the “hERG current change (%, negative = inhibition) at 10uM” value amounted to 3.29%.
Consider `CC(C)[C@H](NC(N)=O)C(=O)NCCc1ccc(Cl)cc1Cl`, for which the “hERG current change (%, negative = inhibition) at 10uM” value was found to be -27%.
In the case of `Cc1ccc(NC(=S)NC2CCN(Cc3ccccc3)CC2)c(C)c1`, the “hERG current change (%, negative = inhibition) at 10uM” value is recorded as -12.9%.
For `COc1ccc(OCC(=O)N2CCN(C(=O)c3ccc(F)cc3)CC2)cc1`, the “hERG current change (%, negative = inhibition) at 10uM” value is -20.2%.
Turning to `CCc1ccc2c(c1)c1nc(C)sc1n2CC`, the “hERG current change (%, negative = inhibition) at 10uM” value turned out to be -5.89%.
The figure for `Cc1ccc(C)c(NNC(N)=S)c1` is 14%; for `COc1ccccc1CNC(=O)CCS(=O)(=O)Cc1ccc(C)cc1` it is 11.3%; for `C=C1[C@@H](OC(C)=O)[C@]23C[C@@H]1[C@@H](OC(C)=O)CC2[C@]12C4C[C@H]3[C@H]1N(CC)C[C@]4(C)CC[C@@H]2O` (stereo partly drawn) it is -40.6%.
As to `O=C(NC1CCN(Cc2nnnn2CCc2ccccc2)CC1)c1ccccc1F`, the “hERG current change (%, negative = inhibition) at 10uM” value is reported as -3.18%.
For `CC(C)(C)c1ccc(C(=O)NCC(=O)OCc2ccc([N+](=O)[O-])cc2)cc1` the value was -7.46%.
The figure for `C=CCn1c(SCCC(=O)O)nnc1-c1cccs1` is 6.75%.
`Cc1c(Cl)c([N+](=O)[O-])nn1CC(=O)N1CCc2ccccc2C1`: the “hERG current change (%, negative = inhibition) at 10uM” value was found to be 1.08%.
The figure for `COc1ccc(-c2nn(CCC#N)cc2C(=O)NCc2ccccc2)cc1[N+](=O)[O-]` is -59.7%; for `CCO[C@@H]1OC(C(=O)NCc2ccccc2)=C[C@H](c2coc3ccccc3c2=O)[C@H]1CCCO` it is -47.5%; for `Cc1csc(=O)n1CCC(=O)OCc1nnc(-c2ccc([N+](=O)[O-])cc2)o1` it is -67.3%.
For `O=C(CSc1ncnc2c1cnn2-c1ccc(F)cc1)NCC1CCCO1` (stereo not drawn), the “hERG current change (%, negative = inhibition) at 10uM” value is recorded as 13.7%.
The figure for `O=C(NC(=S)Nc1ccccc1N1CCOCC1)c1ccco1` is 9.73%.
The figure for `CNC(=S)N/N=C/c1cc(C)ccc1C` is 20.7%.

Source of the values: article PMC4336329 (PLoS ONE, 2015).
